Screens as filed in PubChem BioAssay.
IDE exosite FP = exo-site inhibitors of human IDE, primary screen, biochemical, fluorescence anisotropy, probe displacement. purified IDE, FL-6b probe fluorescence polarization; stronger effect = lower value. actives 6.3% (n = 17,000). z-score at 20 µM. Insulin-degrading enzyme (Homo sapiens), P14735. AID 1259349, 2017;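 active = z-score of -3 or lower, meaning strong loss of probe binding signal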;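 also: His-tagged human IDE residues 42-1019 made in E. coli with 30 nM FL-6b probe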
Active calls of the source: *; ! = not active in a repeat. Only a selection was taken, and hits are over-represented in it overall.

SMILES	IDE exosite FP
COc1cccc(C#Cc2ccc([C@H]3[C@@H](C#N)N(C(=O)C4CC4)[C@@H]3CO)cc2)c1	-2.6
O=C1NCCOCc2cnnn2CC[C@@H]1Cc1ccc(F)cc1	2.4
O=C(c1ccc(F)cc1)N1CC(=O)N2[C@H](C1)[C@@H](c1ccc(C#Cc3ccc(F)cc3)cc1)[C@@H]2CO	1.7
Cc1ccccc1S(=O)(=O)N1CC(=O)N2[C@H](CO)[C@@H](c3ccc(C#CCC(C)C)cc3)[C@H]2C1	1.2
O=C1CN(S(=O)(=O)Cc2ccccc2)C[C@H]2[C@@H](c3ccc(C#Cc4cccnc4)cc3)[C@@H](CO)N12	-5.8*
O=C(C[C@@H]1CC[C@@H]2[C@H](COC[C@H](O)CN2Cc2ccc(F)cc2)O1)NCCc1ccccc1	-1.4
CC(=O)NC[C@@H]1[C@@H](c2ccc(-c3cccnc3)cc2)[C@H](CO)N1C(=O)C1CCC1	1
O=C1CN(S(=O)(=O)c2ccccc2)C[C@H]2[C@H](c3ccc(C#Cc4ccccc4)cc3)[C@@H](CO)N12	1.3
CN1C(=O)c2cc(NC(=O)Nc3ccc(Cl)cc3)ccc2OC[C@H]2O[C@@H](CC(=O)NCCN3CCCCC3)CC[C@H]21	0.06
CCC(=O)N1CC(=O)N2[C@@H](CO)[C@H](c3ccc(-c4ccc(C(=O)N(C)C)cc4)cc3)[C@@H]2C1	-0.86
COc1cccc(S(=O)(=O)N[C@H]2CC[C@@H](CC(=O)NC3Cc4ccccc4C3)O[C@H]2CO)c1	0.91
CO[C@H](CN(C)S(=O)(=O)c1ccc(C)cc1)[C@@H](C)CN([C@@H](C)CO)S(=O)(=O)c1cccc(Cl)c1	0.0054
Cc1cccc(-c2ccc([C@@H]3[C@@H](CO)N4CCCCN(CCC(F)(F)F)C[C@H]34)cc2)c1	-2.9
C/C=C/c1ccc(C2[C@@H]3CN(S(=O)(=O)c4ccccc4)C[C@H]2N3)cc1 (some centres not stated)	0.064
COc1cccc(S(=O)(=O)Nc2ccc3c(c2)C(=O)N(C)[C@H]2CC[C@@H](CC(=O)NCC4CCCCC4)O[C@H]2CO3)c1	-1.7
CC(=O)N1CCCCN2[C@H](C1)[C@@H](c1ccc(-c3cccc(C(=O)N(C)C)c3)cc1)[C@@H]2CO	2.7
CCC(=O)N1CC(=O)N2[C@@H](CO)[C@@H](c3ccc(-c4cccnc4)cc3)[C@@H]2C1	-1.3
COc1cc(CN2[C@@H]3CNC[C@H]2C3c2ccc(/C=C/c3ccccc3)cc2)cc(OC)c1 (some centres not stated)	-5.5*!
CCCNC(=O)NC[C@@H]1[C@@H](c2ccc(C3=CCCCC3)cc2)[C@@H](CO)N1C(C)=O	1.6
CN(C)CC(=O)N1[C@@H](CO)[C@@H]2c3ccccc3N(C(=O)Cc3ccccc3)C[C@@H]21	2.6
COc1ccccc1C#Cc1ccc([C@@H]2[C@H]3CN(S(C)(=O)=O)CCCCN3[C@H]2CO)cc1	-12*
Cc1noc(C)c1S(=O)(=O)Nc1ccc2c(c1)CC(=O)N([C@H](C)CO)C[C@H](C)[C@H](CN(C)Cc1ccc(Oc3ccccc3)cc1)O2	0.079
COc1ccccc1-c1ccc([C@H]2[C@@H](CO)N(C(=O)C3CCCCC3)[C@H]2C#N)cc1	-3.3*
CCC(=O)N1CC(=O)N2[C@H](CO)[C@H](c3ccc(C#Cc4cccnc4)cc3)[C@H]2C1	2.1
Cc1cccc(-c2ccc([C@@H]3[C@H](CO)N4CCCCN(CCC(F)(F)F)C[C@@H]34)cc2)c1	-2.7
SMILES	IDE exosite FP
C[C@@H]1CN([C@@H](C)CO)C(=O)c2ccccc2-c2ccccc2CO[C@@H]1CN(C)C(=O)[C@H](Cc1ccccc1)N(C)C	0.73
O=C(Cc1ccccn1)N1CC(=O)N2[C@@H](CO)[C@H](c3ccc(C#CCC4CCCC4)cc3)[C@@H]2C1	-0.89
COc1ccc(C#Cc2ccc([C@H]3[C@@H](CO)N4CCCCN(C(=O)c5ccncc5)C[C@@H]34)cc2)cc1	-6.6*
CC(C)CC#Cc1ccc([C@@H]2[C@H]3CN(C(=O)CN4CCOCC4)CC(=O)N3[C@H]2CO)cc1	4.6
O=C(c1cccnc1)N1CC(=O)N2[C@H](CO)[C@@H](c3ccc(-c4cccnc4)cc3)[C@@H]2C1	-1.9
O=C(C1CCCCC1)N1CC(=O)N2[C@H](CO)[C@@H](c3ccc(C#CCc4ccccc4)cc3)[C@H]2C1	0.63
Cc1cccc(-c2ccc(C3[C@@H]4CN(C(=O)C5CCOCC5)C[C@H]3N4)cc2)c1 (some centres not stated)	-5.1*
N#C[C@H]1[C@H](c2ccc(-c3cccnc3)cc2)[C@H](CO)N1C(=O)C1CCC1	0.54
CCc1cnc(N2[C@H](C#N)[C@H](c3ccc(C#CC(C)C)cc3)[C@@H]2CO)s1	-0.51
CCc1cnc(N2[C@@H](C#N)[C@@H](c3ccc(C4=CCCC4)cc3)[C@@H]2CO)s1	6.3
O=C(Nc1ccccc1F)N1CCCCN2[C@H](C1)[C@H](c1ccc(C3=CCCC3)cc1)[C@@H]2CO	4.4
O=C(NC1CCCC1)N1CCCCN2[C@@H](CO)[C@@H](c3ccc(-c4ccncc4)cc3)[C@@H]2C1	4.8
O=C(CC1CC1)N1CC(=O)N2[C@H](CO)[C@@H](c3ccc(C#Cc4ccc(F)cc4)cc3)[C@@H]2C1	3.3
Cc1ccccc1-c1ccc([C@H]2[C@H]3CN(C(=O)Cc4ccccn4)CC(=O)N3[C@H]2CO)cc1	-8.9*
O=C(C[C@@H]1C[C@@H]2c3cc(NC(=O)Nc4ccccc4)ccc3O[C@@H]2[C@@H](CO)O1)NCc1ccccc1	0.87
C[C@H](CO)N1C[C@H](C)[C@@H](CN(C)S(=O)(=O)c2ccccc2F)Oc2ncc(/C=C/c3ccccc3)cc2C1=O	0.42
COCC(=O)N1CCCCN2[C@H](CO)[C@H](c3ccc(-c4ccc(OC)cc4)cc3)[C@@H]2C1	-0.47
OC[C@H]1[C@@H](c2ccc(-c3cccc(F)c3)cc2)[C@@H]2CN(Cc3cncnc3)CCCCN12	0.014
CCCNC(=O)N1CC2(C1)CN(C(=O)Nc1ccc(F)cc1)[C@H](CO)c1[nH]c3cc(OC)ccc3c12	2.6
CN(C)CC(=O)N1CCCCN2[C@H](CO)[C@@H](c3ccc(/C=C/c4ccccc4)cc3)[C@@H]2C1	-12*
COCC(=O)N1CCCCN2[C@H](CO)[C@@H](c3ccc(-c4ccc(OC)cc4)cc3)[C@H]2C1	-1.3
CN1C(=O)c2cc(NS(C)(=O)=O)ccc2OC[C@@H]2O[C@H](CC(=O)N3CCOCC3)CC[C@H]21	0.59
N#C[C@@H]1[C@@H](c2ccc(-c3cncnc3)cc2)[C@H](CO)N1C(=O)Cc1ccccc1	1.2
O=C(c1ccccn1)N1CC(=O)N2[C@H](CO)[C@@H](c3ccc(C#Cc4ccccc4)cc3)[C@@H]2C1	-7.3*
N#C[C@H]1[C@@H](c2ccccc2-c2cccc(F)c2)[C@@H](CO)N1C(=O)C1CCC1	2.8
SMILES	IDE exosite FP
CCCNC(=O)C[C@@H]1CC[C@@H]2[C@@H](COc3ccc(NC(=O)CC)cc3C(=O)N2C)O1	-0.35
CCCNC(=O)N1CC(=O)N2[C@H](CO)[C@H](c3ccc(-c4cccc(C)c4)cc3)[C@@H]2C1	-16*
CN1C(=O)c2cc(NC(=O)Nc3ccccc3Cl)ccc2OC[C@@H]2O[C@@H](CC(=O)NCCCN3CCOCC3)CC[C@@H]21	-5.1*
CNC[C@H]1OCCCC[C@@H](C)Oc2ccc(NS(=O)(=O)c3ccc(F)cc3)cc2C(=O)N([C@@H](C)CO)C[C@H]1C	2.5
COc1cccc(S(=O)(=O)N2C[C@@H](O)COC[C@H]3O[C@H](CC(=O)NCCCN4CCOCC4)CC[C@@H]32)c1	-0.62
COCC(=O)N1CCCCN2[C@H](CO)[C@H](c3ccc(C#Cc4ccccc4)cc3)[C@@H]2C1	-8.4*
CCS(=O)(=O)N1CC(=O)N2[C@H](CO)[C@@H](c3ccc(C#CCc4ccccc4)cc3)[C@@H]2C1	1.7
